Screening data from PubChem BioAssay.
Rango-impB inh = Rango-importin beta binding inhibition; Q14974; Rango CFP/YFP FRET sensor + importin beta, 45 min; Potency, µM (doses to about 92.2 µM), for the others: at the highest dose inhibition of complex formation; 340,000 compounds, 0.031% hits; AID 540263; calls by dose curve;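 also: potency is read from the fitted curve at half-maximal effect; 0% = DMSO wells and 100% = buffer wells lacking importin beta; nearly all actives have a fitted effect of over 15% in size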
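Inhibition scored from the CFP 486 nm/YFP 530 nm FRET ratio 45 min after adding 0.125 microM importin beta to 50 nM Rango biosensor preincubated 5 min with compound (room temperature, PBS with DTT, Tween-20, BSA). No-importin wells as positive control.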
Rango dissoc inh = prevents RanGTP from dissociating the Rango-importin beta complex | Biochemical FRET Rango-importin beta, RanGTP-induced dissociation | Potency, µM (titrated, usually from 46.1 µM), without a hit: at the highest dose activity change, negative = inhibition | 340,000 compounds, 0.071% hits | AID 540253; calls by dose curve; also: potency is read from the fitted curve at half-maximal effect; % of control where 0% means no effect; nearly all actives have a fitted effect of over 45% in size
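Compounds sat 5 min at room temperature with 0.1 uM Rango biosensor plus 0.25 uM importin beta, then FRET pre-read. RanGTP-RCC1 (0.6 uM Ran, 2mM GTP, 0.2 uM RCC1) added for 45 min, and the CFP/YFP post-read measured blocked complex dissociation.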
PLK1 PBD block = blocks phosphopeptide binding to human PLK1 polo-box domain | 360,000 compounds, 2.8% hits | Potency, µM, inactives show max response, negative = inhibition, usual class: inhibitors | Plk1 PBD binding of FITC phosphopeptide, fluorescence polarization; also: potency is read from the fitted curve at half-maximal effect; series mostly up to about 57 µM; % is scaled to controls: 0 for no effect and ±100 for the full control effect; nearly all actives have a fitted effect of over 65% in size
VDR inh = inhibitors of human vitamin D receptor; AID 504847; 400,000 compounds, 0.93% hits; Potency, µM, inactives show max response, negative = inhibition, usual class: inhibitors; P11473; VDR-SRC2-3 peptide fluorescence polarization, 2 h; also: potency is read from the fitted curve at half-maximal effect; % is scaled to controls: 0 for no effect and ±100 for the full control effect
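Inhibition of the VDR/SRC2-3 peptide interaction is quantified by fluorescence polarization. Compounds (23 nl, pintool) incubate with the reagents for 2 hours at ambient room temperature.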
PI5P4Ka inh = inhibitors of human PI5P4K alpha; max response, %; AID 652105; PI5P4Kalpha enzyme, ADP-Glo luminescence, 60 min; active compounds read low; P48426; 330,000 compounds, 1.2% hits; active = max response of -50% or lower; inconclusive = between -30% and -50%; inactive = -30% or higher; also: value at the top dose of about 77 µM; % is scaled to controls: 0 for no effect and ±100 for the full control effect
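Luminescence from ADP-Glo served as readout of PI5P4Kalpha activity in a qHTS format. Reaction: enzyme, substrate, compound, ATP at 5 microM final, 60 min at RT.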
KAT2A inh = blocks human GCN5L2 histone acetyltransferase; Q92830; Potency, µM (titrated, usually from 58.9 µM), inactives show top-dose activity change, negative = inhibition, hits mostly inhibitors; 390,000 compounds, 0.21% hits; GCN5L2 HAT assay, ThioGlo1 CoA-SH fluorescence; also: potency is read from the fitted curve at half-maximal effect; % is scaled to controls: 0 for no effect and ±100 for the full control effect
Target sequence (Q92830 whole entry, looked up): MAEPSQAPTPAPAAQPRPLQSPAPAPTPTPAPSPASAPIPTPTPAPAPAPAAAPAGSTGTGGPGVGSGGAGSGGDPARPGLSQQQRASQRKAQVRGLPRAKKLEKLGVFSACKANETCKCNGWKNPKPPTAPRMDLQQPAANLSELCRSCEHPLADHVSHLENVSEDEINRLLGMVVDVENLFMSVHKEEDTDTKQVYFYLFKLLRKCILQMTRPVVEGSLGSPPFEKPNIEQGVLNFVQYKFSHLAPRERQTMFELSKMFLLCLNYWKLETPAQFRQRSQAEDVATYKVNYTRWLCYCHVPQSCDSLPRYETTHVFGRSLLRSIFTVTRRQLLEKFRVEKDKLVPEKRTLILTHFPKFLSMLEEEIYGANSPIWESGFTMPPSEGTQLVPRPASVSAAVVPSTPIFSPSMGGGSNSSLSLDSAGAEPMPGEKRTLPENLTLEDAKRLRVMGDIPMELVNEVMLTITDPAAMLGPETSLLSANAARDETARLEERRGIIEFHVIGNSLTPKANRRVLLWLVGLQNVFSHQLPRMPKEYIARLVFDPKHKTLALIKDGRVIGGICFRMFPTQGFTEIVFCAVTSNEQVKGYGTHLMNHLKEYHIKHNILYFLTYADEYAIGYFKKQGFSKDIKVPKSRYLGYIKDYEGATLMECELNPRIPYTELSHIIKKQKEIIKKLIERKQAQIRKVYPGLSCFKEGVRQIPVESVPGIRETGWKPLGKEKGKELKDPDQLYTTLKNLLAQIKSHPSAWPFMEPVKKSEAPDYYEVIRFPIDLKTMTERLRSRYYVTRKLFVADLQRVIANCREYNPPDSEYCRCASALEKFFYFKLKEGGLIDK
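GCN5L2 (20 nM) in 50mM HEPES pH 7.5, 0.1mM EDTA, 0.01% Tween-20 preincubated 15 min with compounds at room temperature. Reaction started with H3(1-25) 75uM, acetyl-CoA 70uM, ThioGlo1 50uM; CoA-thiol fluorescence (Ex340/Em540) read at 0 and 20 min.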
* = called active by the depositor. Most compounds without a hit are left out; they make up all but 3.6% or so of the library. Unless noted, calls follow the shape of the dose curve; as a rule, active = well fitted curve in the direction sought with a large enough effect; inconclusive = small, poorly fitted or top-dose-only effect, or another doubt; inactive = no such curve, though single readings can be large; an effect the other way counts as inactive or inconclusive.

CCCc1cc(C(=O)Nc2sc(C)c(CC)c2C#N)no1 was read as Rango-impB inh -4%, Rango dissoc inh 18%, PLK1 PBD block 27µM*, VDR inh inconclusive, PI5P4Ka inh -20 and KAT2A inh -17%.
`CCCCCOC(=O)CSc1nc2c(c(=O)[nH]c(=O)n2C)n1CCc1ccccc1` gave Rango-impB inh -3%, Rango dissoc inh 2%, PLK1 PBD block 21µM*, VDR inh inconclusive, PI5P4Ka inh -10 and KAT2A inh 3%.
Screening CC1(C)CC(=O)C2=C(C1)NC(SCC(N)=O)=C(C#N)C21CCCCC1 returned Rango-impB inh inconclusive, Rango dissoc inh inconclusive, PLK1 PBD block -17%, VDR inh 1%, PI5P4Ka inh -11 and KAT2A inh 2%.
CCCCCCCc1c(C#N)c(N)[nH]c(=S)c1C#N was read as Rango-impB inh -2%, Rango dissoc inh -20%, PLK1 PBD block 24µM*, VDR inh inconclusive, PI5P4Ka inh -56* and KAT2A inh -5%.
`COc1ccc(N2CCN(C3(c4ccccc4)C(=O)c4ccccc4C3=O)CC2)cc1` gave VDR inh -21% and KAT2A inh -10%.
Cn1cc(Cl)c(C(=O)NNC(=S)NCc2ccco2)n1 was read as Rango-impB inh -2%, Rango dissoc inh -1%, PLK1 PBD block 27µM*, VDR inh inconclusive, PI5P4Ka inh -9 and KAT2A inh -3%.
For COc1cc(OC)c(-c2sc(Nc3ccccc3)n[n+]2-c2ccc(F)cc2)cc1OC the results were Rango-impB inh -1%, Rango dissoc inh -11%, PLK1 PBD block -12%, VDR inh -5%, PI5P4Ka inh 0 and KAT2A inh -8%.
`COc1ccc(CN=Cc2c(C(F)(F)F)[nH][nH]c2=O)cc1` gave Rango-impB inh 0%, Rango dissoc inh 7%, PLK1 PBD block 27µM*, VDR inh -14%, PI5P4Ka inh -3 and KAT2A inh 0%.
`COc1cc2c(c(OC)c1)C(c1cccc(F)c1F)CC(=O)N2` (stereo unspecified) gave VDR inh -10% and KAT2A inh -7%.
For CC(CCc1ccccc1)NC(=O)Cc1ccc([N+](=O)[O-])cc1 (stereo unspecified) the results were Rango-impB inh -2%, Rango dissoc inh 11%, PLK1 PBD block 30µM*, VDR inh inconclusive, PI5P4Ka inh -5 and KAT2A inh 1%.
COc1cc(/C=C2/C(C)=C(C#N)c3nc(N)c(C#N)c(C)c32)ccc1OCC(=O)O was read as Rango-impB inh inconclusive, Rango dissoc inh inconclusive, PLK1 PBD block 24µM*, VDR inh 7%, PI5P4Ka inh -15 and KAT2A inh 0%.
CSC1=C(C#N)C(=O)NC(c2ccccc2O)S1 (stereo unspecified) was read as Rango-impB inh 4%, Rango dissoc inh 6%, PLK1 PBD block 2.1µM*, VDR inh -15%, PI5P4Ka inh -15 and KAT2A inh -2%.
`COc1ccc(C(=O)N2c3ccccc3CC2C)cc1OC` (stereo unspecified) gave Rango-impB inh -2%, Rango dissoc inh 16%, PLK1 PBD block 27µM*, VDR inh -2% and PI5P4Ka inh 3.
`COCCNC(=O)/C(C#N)=C/c1ccccc1Br` gave Rango-impB inh 2%, Rango dissoc inh -7%, PLK1 PBD block 24µM*, VDR inh -28%, PI5P4Ka inh -63* and KAT2A inh -3%.
